Experimental data as given in PubChem BioAssay (EPA / NIEHS).
The source made the active and inactive calls. The calls were made as follows, unless noted: active = hit-call score of the fitted dose curve at least 0.9, where 1 is the maximum; inactive = score below 0.9.

Tests used:
[1] = read-out: Protein phosphatase 2A (PPP2R4), PTPA (gene 5524); assay: LTEA_HepaRG_PPP2R4: Life Technologies and Expression Analysis (LTEA) Assay for Protein phosphatase 2A (PPP2R4) using HepaRG (AID 2283522); settings: mRNA level, 48 h; actives raise or lower the signal
Outline: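 Differentiated HepaRG cells in serum-free induction medium were exposed in duplicate for 48 h to eight concentrations, top 100 uM with half-log dilutions, in 0.5% DMSO. PPP2R4 mRNA was quantified by TaqMan qRT-PCR, normalized to ACTB, GAPDH and POLR2A.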

[2] = read-out: Phosphatase and tensin (PTEN), PTEN (gene 5728); assay: LTEA_HepaRG_PTEN: Life Technologies and Expression Analysis (LTEA) Assay for Phosphatase and tensin (PTEN) using HepaRG (AID 2283523); settings: mRNA level, 48 h; actives raise or lower the signal
Outline: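 Read-out is PTEN transcript level by multiplexed TaqMan qRT-PCR after 48 h chemical treatment of human HepaRG cultures in serum-free induction medium. Concentrations spanned 100 uM downward in half-log steps, 0.5% DMSO throughout; activity fitted in both directions against vehicle.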

[3] = read-out: solute carrier (SLC22A1), SLC22A1 (gene 6580); assay: LTEA_HepaRG_SLC22A1: Life Technologies and Expression Analysis (LTEA) Assay for solute carrier (SLC22A1) using HepaRG (AID 2283524); settings: mRNA level, 48 h; actives raise or lower the signal
Outline: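 HepaRG (human liver line), 48 h dosing in serum-free induction medium; 8 conc., half-log down from 100 uM, 0.5% DMSO vehicle, duplicates. Endpoint: SLC22A1 mRNA, qRT-PCR, housekeeping-normalized; gain/loss fit vs DMSO.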

[4] = read-out: Pyruvate Dehydrogenase Kinase 4 (PDK4), PDK4 (gene 5166); assay: LTEA_HepaRG_PDK4: Life Technologies and Expression Analysis (LTEA) Assay for Pyruvate Dehydrogenase Kinase 4 (PDK4) using HepaRG (AID 2283525); settings: mRNA level, 48 h; actives raise or lower the signal
Outline: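 In this multiplexed human HepaRG expression assay, cells are treated 48 h with test chemicals across an eight-point range starting at 100 uM. PDK4 mRNA changes, normalized to ACTB/GAPDH/POLR2A, are fitted in both directions relative to vehicle.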

[5] = read-out: NAD(P)H dehydrogenase [quinone] 1 (NQO1), NQO1 (gene 1728); assay: LTEA_HepaRG_NQO1: Life Technologies and Expression Analysis (LTEA) Assay for NAD(P)H dehydrogenase [quinone] 1 (NQO1) using HepaRG (AID 2283526); settings: mRNA level, 48 h; actives raise or lower the signal
Outline: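 Differentiated HepaRG cells, plated 48 h and then switched to serum-free induction medium, were exposed in duplicate for 48 h to 8-point half-log concentrations up to 100 uM in 0.5% DMSO. mRNA measured by qRT-PCR, normalized to ACTB, GAPDH, POLR2A; bidirectional fit versus DMSO.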

[6] = read-out: Nuclear factor erythroid 2-related factor 2 (Homo sapiens) (UniProt Q16236); assay: LTEA_HepaRG_NFE2L2: Life Technologies and Expression Analysis (LTEA) Assay for Nuclear factor erythroid 2-related factor 2 (NFE2L2) Transcription Factor using HepaRG (AID 2283527); settings: mRNA level, 48 h; actives raise or lower the signal;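 also: TaqMan qRT-PCR transcript level normalised to ACTB GAPDH and POLR2A housekeeping genes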
Outline: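 Transcript level of NFE2L2 is the read-out, measured by microfluidic TaqMan qRT-PCR and normalized to three housekeeping genes. Human HepaRG cultures received test chemical for 48 h at up to 100 uM in half-log steps. Gain or loss of signal is fitted relative to 0.5% DMSO.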

[7] = read-out: succinate dehydrogenase complex iron sulfur subunit B (SDHB), SDHB (gene 6390); assay: LTEA_HepaRG_SDHB: Life Technologies and Expression Analysis (LTEA) Assay for succinate dehydrogenase complex iron sulfur subunit B (SDHB) using HepaRG (AID 2283528); settings: mRNA level, 48 h; actives raise or lower the signal
Outline: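 A human HepaRG culture in serum-free induction medium received test chemicals for 48 h over an eight-point range capped at 100 uM. SDHB expression change was quantified by qRT-PCR.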

[8] = read-out: Signal transducer and activator of transcription 3 (Homo sapiens) (UniProt P40763); assay: LTEA_HepaRG_STAT3: Life Technologies and Expression Analysis (LTEA) Assay for Signal transducer and activator of transcription (STAT3) using HepaRG (AID 2283529); settings: mRNA level, 48 h; actives raise or lower the signal
Outline: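 Read-out is STAT3 mRNA level by qRT-PCR, normalized to three housekeeping genes, in human HepaRG liver cells treated for 48 h. Concentrations ran from 100 uM downward in half-log steps; curves were fitted for gain or loss relative to 0.5% DMSO.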

[9] = read-out: solute carrier (SLCO1B1), SLCO1B1 (gene 10599); assay: LTEA_HepaRG_SLCO1B1: Life Technologies and Expression Analysis (LTEA) Assay for solute carrier (SLCO1B1) using HepaRG (AID 2283530); settings: mRNA level, 48 h; actives raise or lower the signal
Outline: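 SLCO1B1 transcript read by qRT-PCR (Fluidigm arrays), normalized to three housekeeping genes, after 48 h chemical exposure of HepaRG cells; bidirectional concentration-response fitting versus 0.5% DMSO baseline. Eight-point half-log series, maximum 100 uM.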

[10] = read-out: sulfotransferase 2A1 (SULT2A1), SULT2A1 (gene 6822); assay: LTEA_HepaRG_SULT2A1: Life Technologies and Expression Analysis (LTEA) Assay for sulfotransferase 2A1 (SULT2A1) using HepaRG (AID 2283531); settings: mRNA level, 48 h; actives raise or lower the signal
Outline: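 HepaRG, 48 h chemical exposure, 8-pt half-log curve from 100 uM in 0.5% DMSO, duplicates. Readout: TaqMan qRT-PCR of SULT2A1 mRNA, housekeeping-normalized. Bidirectional fit vs DMSO baseline.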

[11] = read-out: Transforming Growth Factor (TGFA), TGFA (gene 7039); assay: LTEA_HepaRG_TGFA: Life Technologies and Expression Analysis (LTEA) Assay for Transforming Growth Factor (TGFA) using HepaRG (AID 2283532); settings: mRNA level, 48 h; actives raise or lower the signal
Outline: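 HepaRG (human liver line), 48 h exposure, 8 conc. half-log down from 100 uM, 0.5% DMSO vehicle, duplicates; serum-free induction medium. TGFA mRNA by TaqMan qRT-PCR, ACTB/GAPDH/POLR2A normalization; gain/loss fit vs DMSO.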

[12] = read-out: Transforming Growth Factor (TGFB1), TGFB1 (gene 7040); assay: LTEA_HepaRG_TGFB1: Life Technologies and Expression Analysis (LTEA) Assay for Transforming Growth Factor (TGFB1) Transporter using HepaRG (AID 2283533); settings: mRNA level, 48 h; actives raise or lower the signal
Outline: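 qRT-PCR readout of TGFB1 transcript in HepaRG lysates, normalized to three housekeeping genes; gain or loss of signal fitted relative to 0.5% DMSO vehicle. Exposure: 48 h, 8-point curve from 100 uM, duplicate wells.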

[13] = read-out: TIMP1, TIMP1 (gene 7076); assay: LTEA_HepaRG_TIMP1: Life Technologies and Expression Analysis (LTEA) Assay for TIMP1 using HepaRG (AID 2283534); settings: mRNA level, 48 h; actives raise or lower the signal;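 also: TaqMan qRT-PCR signal normalized to ACTB GAPDH and POLR2A housekeeping genes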
Outline: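 HepaRG, 48 h exposure, 8-pt half-log series from 100 uM in 0.5% DMSO, duplicates; TIMP1 transcript by Fluidigm qRT-PCR, housekeeping-normalized; bidirectional curve fit vs DMSO baseline.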

[14] = read-out: Tumor necrosis factor receptor 1 (TNFRSF1A), TNFRSF1A (gene 7132); assay: LTEA_HepaRG_TNFRSF1A: Life Technologies and Expression Analysis (LTEA) Assay for Tumor necrosis factor receptor 1 (TNFRSF1A) using HepaRG (AID 2283535); settings: mRNA level, 48 h; actives raise or lower the signal
Outline: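 HepaRG, 48 h plating then 48 h chemical exposure, serum-free induction media; 8-pt CRC from 100 uM, half-log, 0.5% DMSO vehicle, duplicates. Readout: TaqMan qRT-PCR (Fluidigm), housekeeping-gene normalized; bidirectional fit vs DMSO.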

[15] = read-out: Thyroid Hormone Responsive (THRSP), THRSP (gene 7069); assay: LTEA_HepaRG_THRSP: Life Technologies and Expression Analysis (LTEA) Assay for Thyroid Hormone Responsive (THRSP) using HepaRG (AID 2283536); settings: mRNA level, 48 h; actives raise or lower the signal
Outline: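 mRNA induction or loss relative to 0.5% DMSO vehicle was fitted bidirectionally across an eight-point curve whose highest exposure was 100 uM. Human HepaRG liver cells received chemicals in duplicate over 48 h before RNA extraction.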

[16] = read-out: Cellular tumor antigen p53 (Homo sapiens) (UniProt P04637); assay: LTEA_HepaRG_TP53: Life Technologies and Expression Analysis (LTEA) Assay for Tumor Protein P53 (TP53) using HepaRG (AID 2283537); settings: mRNA level, 48 h; actives raise or lower the signal
Outline: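 Gain or loss of TP53 mRNA signal is scored relative to 0.5% DMSO after 48 h chemical treatment of HepaRG liver cells, tested in duplicate at eight half-log concentrations up to 100 uM.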

[17] = read-out: UDP glucuronosyltransferase (UGT1A1), UGT1A1 (gene 54658); assay: LTEA_HepaRG_UGT1A1: Life Technologies and Expression Analysis (LTEA) Assay for UDP glucuronosyltransferase (UGT1A1) using HepaRG (AID 2283538); settings: mRNA level, 48 h; actives raise or lower the signal
Outline: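 Differentiated human HepaRG cells in serum-free induction medium were exposed in duplicate for 48 h to eight half-log concentrations up to 100 uM in 0.5% DMSO. UGT1A1 mRNA was quantified by TaqMan qRT-PCR, normalized to ACTB, GAPDH and POLR2A, and fitted bidirectionally against DMSO.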

[18] = read-out: UDP glucuronosyltransferase (UGT1A6), UGT1A6 (gene 54578); assay: LTEA_HepaRG_UGT1A6: Life Technologies and Expression Analysis (LTEA) Assay for UDP glucuronosyltransferase (UGT1A6) using HepaRG (AID 2283539); settings: mRNA level, 48 h; actives raise or lower the signal
Outline: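 qRT-PCR readout of UGT1A6 mRNA (normalized to ACTB/GAPDH/POLR2A) in differentiated HepaRG cells after 48 h chemical exposure; 8 concentrations, top 100 uM, half-log steps, 0.5% DMSO. Bidirectional curve fit relative to DMSO baseline.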

[19] = read-out: X-box binding protein 1 (XBP1), XBP1 (gene 7494); assay: LTEA_HepaRG_XBP1: Life Technologies and Expression Analysis (LTEA) Assay for X-box binding protein 1 (XBP1) using HepaRG (AID 2283540); settings: mRNA level, 48 h; actives raise or lower the signal
Outline: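 HepaRG, 48 h exposure, 8-pt half-log CRC top 100 uM, 0.5% DMSO vehicle, duplicates. Readout: TaqMan qRT-PCR of XBP1 mRNA, housekeeping-normalised (ACTB/GAPDH/POLR2A); bidirectional fit vs DMSO baseline.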

[20] = LTEA_HepaRG_LDH_cytotoxicity: Cytotoxicity Assessment in the Life Technologies and Expression Analysis (LTEA) Assay (AID 2283563; active = hit-call score of the fitted dose curve at least 0.9, where 1 is the maximum)
Outline: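 HepaRG (human liver line), 48 h exposure, 8-pt half-log series from 100 uM, 0.5% DMSO vehicle, duplicates. Read-out: LDH in spent medium. Positive-direction fit vs DMSO baseline.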

Measured: outcome

Chain of Signal transducer and activator of transcription 3 (Homo sapiens) (P40763 whole entry, looked up): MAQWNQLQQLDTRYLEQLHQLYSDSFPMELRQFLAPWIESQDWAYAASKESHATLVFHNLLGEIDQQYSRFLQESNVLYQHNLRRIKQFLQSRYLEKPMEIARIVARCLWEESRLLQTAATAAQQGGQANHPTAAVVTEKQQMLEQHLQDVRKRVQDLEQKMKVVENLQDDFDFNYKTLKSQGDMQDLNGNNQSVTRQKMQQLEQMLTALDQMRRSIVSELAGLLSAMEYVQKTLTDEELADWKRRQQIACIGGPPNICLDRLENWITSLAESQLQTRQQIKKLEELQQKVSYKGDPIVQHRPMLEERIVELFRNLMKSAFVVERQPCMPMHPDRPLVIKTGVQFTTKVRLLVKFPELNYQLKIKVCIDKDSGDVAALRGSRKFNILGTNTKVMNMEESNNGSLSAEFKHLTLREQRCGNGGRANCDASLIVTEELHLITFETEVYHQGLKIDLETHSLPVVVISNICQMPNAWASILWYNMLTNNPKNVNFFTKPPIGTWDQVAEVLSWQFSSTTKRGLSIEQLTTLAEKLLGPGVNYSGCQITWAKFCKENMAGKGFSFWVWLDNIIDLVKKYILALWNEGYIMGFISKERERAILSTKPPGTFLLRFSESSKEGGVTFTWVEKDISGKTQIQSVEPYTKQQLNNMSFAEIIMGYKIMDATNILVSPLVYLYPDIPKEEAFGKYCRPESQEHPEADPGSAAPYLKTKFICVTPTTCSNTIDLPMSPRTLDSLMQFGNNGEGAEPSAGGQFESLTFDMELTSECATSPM
Chain of Nuclear factor erythroid 2-related factor 2 (Homo sapiens) (Q16236 whole entry, looked up): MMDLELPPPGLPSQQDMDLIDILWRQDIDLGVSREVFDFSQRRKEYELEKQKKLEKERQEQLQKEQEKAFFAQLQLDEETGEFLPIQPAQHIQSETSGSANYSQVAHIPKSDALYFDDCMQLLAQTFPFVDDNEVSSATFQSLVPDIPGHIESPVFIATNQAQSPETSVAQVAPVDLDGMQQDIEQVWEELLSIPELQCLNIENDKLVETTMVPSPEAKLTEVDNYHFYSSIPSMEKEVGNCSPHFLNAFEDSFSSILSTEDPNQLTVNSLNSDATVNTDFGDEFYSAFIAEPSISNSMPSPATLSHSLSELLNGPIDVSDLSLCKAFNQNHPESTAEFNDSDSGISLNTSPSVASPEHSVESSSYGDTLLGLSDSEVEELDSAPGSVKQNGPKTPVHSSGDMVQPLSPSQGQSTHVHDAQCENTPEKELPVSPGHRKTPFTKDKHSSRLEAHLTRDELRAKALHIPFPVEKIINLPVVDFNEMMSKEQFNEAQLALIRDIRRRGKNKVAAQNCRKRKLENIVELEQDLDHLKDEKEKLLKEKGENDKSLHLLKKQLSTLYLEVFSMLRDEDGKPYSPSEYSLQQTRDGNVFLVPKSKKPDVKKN
Chain of Cellular tumor antigen p53 (Homo sapiens) (P04637 whole entry, looked up): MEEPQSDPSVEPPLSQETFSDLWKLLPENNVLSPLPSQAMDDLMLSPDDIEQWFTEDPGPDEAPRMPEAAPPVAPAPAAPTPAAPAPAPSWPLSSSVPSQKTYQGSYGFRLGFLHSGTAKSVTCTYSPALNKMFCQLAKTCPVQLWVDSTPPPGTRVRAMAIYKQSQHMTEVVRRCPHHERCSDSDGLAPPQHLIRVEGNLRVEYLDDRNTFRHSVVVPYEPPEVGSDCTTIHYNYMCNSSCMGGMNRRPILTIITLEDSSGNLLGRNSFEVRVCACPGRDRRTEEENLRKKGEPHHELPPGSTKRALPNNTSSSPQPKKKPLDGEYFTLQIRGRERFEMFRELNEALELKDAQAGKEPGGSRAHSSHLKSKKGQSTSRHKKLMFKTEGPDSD

CS(=O)(=O)OCCCCOS(C)(=O)=O
inactive: [1] | [2] | [3] | [4] | [5] | [6] | [7] | [8] | [9] | [10] | [11] | [12] | [13] | [14] | [15] | [16] | [17] | [18] | [19] | [20]
